Laboratory results published in article PMC13494018.
Values without a mark were called inactive. No rule for the calls is given here.

Target: CD276, Q5ZPR3
Sequence (Q5ZPR3 whole entry): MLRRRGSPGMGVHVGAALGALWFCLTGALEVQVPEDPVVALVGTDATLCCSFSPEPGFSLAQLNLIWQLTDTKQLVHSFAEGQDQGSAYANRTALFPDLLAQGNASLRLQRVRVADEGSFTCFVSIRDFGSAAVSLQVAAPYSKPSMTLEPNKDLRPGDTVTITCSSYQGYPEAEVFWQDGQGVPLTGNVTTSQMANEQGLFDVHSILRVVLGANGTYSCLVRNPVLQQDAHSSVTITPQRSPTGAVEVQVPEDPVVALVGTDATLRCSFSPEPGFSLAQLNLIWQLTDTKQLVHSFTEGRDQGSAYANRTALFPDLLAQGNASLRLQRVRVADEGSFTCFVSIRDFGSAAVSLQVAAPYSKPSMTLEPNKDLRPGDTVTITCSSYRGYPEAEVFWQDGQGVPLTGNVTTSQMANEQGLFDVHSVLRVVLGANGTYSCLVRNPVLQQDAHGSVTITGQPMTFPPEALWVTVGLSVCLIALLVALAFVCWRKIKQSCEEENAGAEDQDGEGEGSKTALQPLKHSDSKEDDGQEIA

Binder | binding in a display sort
design_616_e8336982-fa4d-4d7c-b06f-9007953e1994_1205_dldesign_0_cycle1_af2pred (protein) DQAQAKAVAIKTVEGMLKKMKQLKEEAEKNAADPSIAIPKAEAIKQLAEVSMAILKAAGLDQETIDKYEKEAKALKEAAEKAAKKAKE | not found
design_616_e8336982-fa4d-4d7c-b06f-9007953e1994_1227_dldesign_0_cycle1_af2pred (protein) SSGAQLVTTAGAVILAQVPPAAHPYVEAATAAGVAEGVEAFLSGLQEARKALSPEDAAVLLAATTAGLAAGAKAVIA | not found
design_616_e8336982-fa4d-4d7c-b06f-9007953e1994_1282_dldesign_0_cycle1_af2pred (protein) AAALEVTRRTIFAMADHAYKSENLETAKAIMKTLGQIAVAAGEEVLKEAREYIEKLAKESTEEKAKALLEGFEEGVAEAKA | not found
design_616_e8336982-fa4d-4d7c-b06f-9007953e1994_1283_dldesign_0_cycle1_af2pred (protein) AAAAAAAAAARAALRAELLALAEEGAKKVLAGEISLGEAVKAIMEAGAADPEAANEAAAYLIRTVMQATQAA | not found
design_616_e8336982-fa4d-4d7c-b06f-9007953e1994_1297_dldesign_0_cycle1_af2pred (protein) DPTAEAAARSAEARALRERGAAAGPEAAAVAEAAALAAQRANYYYLISYGDPSAAEAAAKAAEAEAEARELRAELEKLLAEAE | not found
design_616_e8336982-fa4d-4d7c-b06f-9007953e1994_1398_dldesign_0_cycle1_af2pred (protein) PREEVERLEREVREARKRAEAATTVEQAGEAALEALEAEARARRLAEELRARGGDEELAERAERVAEEARAVFLFAAGKAIELAKA | not found
design_616_e8336982-fa4d-4d7c-b06f-9007953e1994_1400_dldesign_0_cycle1_af2pred (protein) AAAAVAIADKTIAALARQARRLAEEAIRDPDPERARRLVESAEELVRVAEDIAEAMGASPEAKEAVRRAREEVERAREVVER | not found
design_616_e8336982-fa4d-4d7c-b06f-9007953e1994_1403_dldesign_0_cycle1_af2pred (protein) GAARAAELQGKADYLLAKSYADAALKSPDPEKAAELLKKAKEYAERALEDPVGAPYGEKALKYIEEVEKAL | not found
design_616_e8336982-fa4d-4d7c-b06f-9007953e1994_1415_dldesign_0_cycle1_af2pred (protein) AAAALAAAVAAAKEIAADLSPEDQAIVVTAAVLAVTGAGLGQAIELARAHPAISAAIMGAAARAQAAVLAAA | not found
design_616_e8336982-fa4d-4d7c-b06f-9007953e1994_1495_dldesign_0_cycle1_af2pred (protein) SEAELAKKFEEGLKKVEEAKKYAKKVEAKDPEKGKKLKELAGEAANAVLRGYAIPEKAEEEWAKVEKIYEEAKKIAA | not found
design_616_e8336982-fa4d-4d7c-b06f-9007953e1994_1581_dldesign_0_cycle1_af2pred (protein) EEARREELARKAEEKAEEIAKRLAKEGKSVEEIVEEAERYAKELLRPESEEVREEAAGRAANAAVRAYAKVSLELSA | not found
design_616_e8336982-fa4d-4d7c-b06f-9007953e1994_1719_dldesign_0_cycle1_af2pred (protein) AEAAGKAAAAAIELSREMLRIAREAGNEEVIAIAQRATAAFNQAMLDKKAGIERLKEVAKEAEELPEGKPVAELVKKAIKAFEA | not found
design_616_e8336982-fa4d-4d7c-b06f-9007953e1994_1745_dldesign_0_cycle1_af2pred (protein) APLEAVAKEAAEIAAKELPEASLEDALLVAEALLNPEKAKEYFAEVKKRLSPEDAARLFQTVGKAFSQLSLKLQAALAA | not found
design_616_e8336982-fa4d-4d7c-b06f-9007953e1994_1780_dldesign_0_cycle1_af2pred (protein) MASLAQGVINMVRSLAELAIKASPEEAAKLAAEAADIAIAGGEQFGAETAEEAAKILEEAAKAKPEVAPYAERVKKKLKEL | not found
design_616_e8336982-fa4d-4d7c-b06f-9007953e1994_1845_dldesign_0_cycle1_af2pred (protein) MEEEERKKKREKAEELLAKAKEHIEAAAKQGALGDGLKFATEVVREATELDPELGEEVAKRVQQLLAEQSRQAIA | not found
design_616_e8336982-fa4d-4d7c-b06f-9007953e1994_1846_dldesign_0_cycle1_af2pred (protein) AQAEKEAAAAKAKRLLDQLKEFGALAVTAAAASAQQGQAYLAMARQLAANAKEEAKKTGEEGKELAAQAEATLAAAEAGVAAALAAA | not found
design_616_e8336982-fa4d-4d7c-b06f-9007953e1994_1848_dldesign_0_cycle1_af2pred (protein) GMAEKEKEYEEKLKEYKAKAKEAAKLTVEDPEAGAKKFKEIIEKAAKDFPERAKEIEEELLKVYREALAAAARAAIAAARA | not found
design_616_e8336982-fa4d-4d7c-b06f-9007953e1994_1883_dldesign_0_cycle1_af2pred (protein) NAEVAKLLGQIIDELQAAQAAAAAGDLKAAAKEAQKAAEAAGKIGDPEKGKELAAGAKADPSKAVEYARQALSIASAAAIKIAA | not found
design_616_e8336982-fa4d-4d7c-b06f-9007953e1994_1901_dldesign_0_cycle1_af2pred (protein) AAAARAAAAALAAEAIAAAAAAVAADPAAAAIIHAQAERARGGDAATAVRAAQAAGVLAAVLAGDEALAAAVTRRAAALLAA | not found

Binder | binding in a display sort
design_616_e8336982-fa4d-4d7c-b06f-9007953e1994_1969_dldesign_0_cycle1_af2pred (protein) GEEEKEKKKERFEEILKKAIEGKATKEEIEQAALDGVAYDGGEAVLALLKAYAEAKDPEVRKYLAQALALAARLTAAKLRA | not found
design_616_e8336982-fa4d-4d7c-b06f-9007953e1994_2036_dldesign_0_cycle1_af2pred (protein) GAEELAAEARKAYNEMLELLEKAKETGKTEEYVKKAAEIGRANPIAGQMAMNTVAARDPELAAKLRKAMA | not found
design_616_e8336982-fa4d-4d7c-b06f-9007953e1994_2109_dldesign_0_cycle1_af2pred (protein) AAAAQAAAADAALAAATSMLEKAKEMAATNPESAKKAATVAVDLANYAIALPAATPEQKAQAQKIKEEAEALIASL | not found
design_616_e8336982-fa4d-4d7c-b06f-9007953e1994_2151_dldesign_0_cycle1_af2pred (protein) GAAAAAEETAKKVAKYLVKGDAEEAAKEALKGHTKNQAQHIVLRAANLAAKETGKSQSIYAKAAEAIALIEA | not found
design_616_e8336982-fa4d-4d7c-b06f-9007953e1994_2162_dldesign_0_cycle1_af2pred (protein) MLTPEQLQASINAIKAATRKAVEMARAGNEESAEKLLEVARDIAEALLKTDPEAGKEALKIVEEGEEEARKAAEEVRA | binds (active)
design_616_e8336982-fa4d-4d7c-b06f-9007953e1994_2198_dldesign_0_cycle1_af2pred (protein) MEEERRKKAEELLEKATKELKAMQAQAEALAKAGDIGAATQLVVDAARYGAEVTREAEKIDPEVAEKMAEVTNKIIAAALKALTAYAA | not found
design_616_e8336982-fa4d-4d7c-b06f-9007953e1994_2209_dldesign_0_cycle1_af2pred (protein) NAEAGKYLEEALKLAAEAQKAAAANPAVAPEVIAQASRLVAEAAKAALAGDTKAAKEYLEKMKELRDAAKAALAAA | not found
design_616_e8336982-fa4d-4d7c-b06f-9007953e1994_2287_dldesign_0_cycle1_af2pred (protein) TPEQLKQAAKQALAAAKALVKNAKQASLEDAKKLAEVAKDLTENAIKAAAKAGPEAEKEAKAKAEEIKKAAEEAIAAKEA | not found
design_616_e8336982-fa4d-4d7c-b06f-9007953e1994_2365_dldesign_0_cycle1_af2pred (protein) DVGAATVAAVNATAAAALAAVKEAAKLSPEEAKAATGAALAALADTVGQANKAALAHPEHSAQIVGTGVDALAAVQAAADEAIAKAKA | not found
design_616_e8336982-fa4d-4d7c-b06f-9007953e1994_2432_dldesign_0_cycle1_af2pred (protein) NQTKSLAQGAIAMAEAIAEELRRLGDEESAKKVEEMAKEAKKLIEEGKYEEALKVATEGVAYGAERVAALR | not found
design_617_b3fadc1d-0db4-4da8-8433-818493aa2ab2_49_dldesign_0_cycle1_af2pred (protein) SKLSEEAKKKAEEYLKKAEEAYKLAKEDPAAGQAKLSEILTKAMEAQTEFYKKDPSNKEALDYLNKTIQTITKYLVEAAKL | not found
design_617_b3fadc1d-0db4-4da8-8433-818493aa2ab2_117_dldesign_0_cycle1_af2pred (protein) AEKDEEAKKLVEKAKELAEAGLQTAQATGNVALAQAAANMAKALAKEAIRLAEDEKVKEEAKKEAKQAEKALKQAKA | not found
design_617_b3fadc1d-0db4-4da8-8433-818493aa2ab2_145_dldesign_0_cycle1_af2pred (protein) LQETADKAIEAANKLAELDPEVGDALKTAAETALAQGNEAQARAVKNMAESAYKYFSAKAEAAKAAAEAAA | not found
design_617_b3fadc1d-0db4-4da8-8433-818493aa2ab2_206_dldesign_0_cycle1_af2pred (protein) ADALTKKTAEAIYQQVKKRAEELLKKAKEGTPELAKELAKELKKIAEANAKALSSLGPLGEEYAKKVKEYAEKVIKEIEKII | not found
design_617_b3fadc1d-0db4-4da8-8433-818493aa2ab2_224_dldesign_0_cycle1_af2pred (protein) AEAQALLDQAKAYLAQGTALFQSDPSLSSQALQQFGLAYIYASRAAALATAAGDTATADAAKAVQDQALANMQAIAAS | not found
design_617_b3fadc1d-0db4-4da8-8433-818493aa2ab2_522_dldesign_0_cycle1_af2pred (protein) ADPAQASQQALNAAKAAIKSAARAAKAGNLEDAKKLAEVAADLIAQASPEQAAEALKVAKEEAAEVPEIAEYMISKAEAALAQAKARA | not found
design_617_b3fadc1d-0db4-4da8-8433-818493aa2ab2_588_dldesign_0_cycle1_af2pred (protein) AAAEAAKLQAERDALIKKALEAIEEASALAKELGNQEALALVHKSLTLIAKSLGADAETGLKLAKEALKAAEAALALLKKA | not found
design_617_b3fadc1d-0db4-4da8-8433-818493aa2ab2_636_dldesign_0_cycle1_af2pred (protein) TATLKEILAKVEKALELLKNASPETLNQALSLLTQAWALANKVDPAVAAAINAAIAALVDGMAKGVEVASKEGSAAAEKAIAAVKAAI | not found
design_617_b3fadc1d-0db4-4da8-8433-818493aa2ab2_655_dldesign_0_cycle1_af2pred (protein) AEEEERLRRQAEGLYELTKAVAEYLAKNPAAAEQAKALKEKAEKAFEEGMKEHPAEAIRRLQAVLNEASRAAIAASA | not found
